# PMC11062922 (Nature Chemical Biology, 2023)
# Like-named read-outs stand apart in the source and are kept apart here.
# Key:
# Set-up in all cases: species or system human, MV4-11 + K-562 + COLO205 + SK-N-BE2 + OVCAR-8
# [1] = system: CSNK1G1; conditions: read-out: apparent Kd, compound concentrations: 100 nM and 1000 nM (sheet 'Samples'), n = 1
# [2] = system: MAP2K5; conditions: read-out: apparent Kd, n = 1
# [3] = system: MAPK1; conditions: read-out: apparent Kd; compound concentrations: 100 nM and 1000 nM (sheet 'Samples'), CATDS: 9.4433771330179501E-3; n = 1
# [4] = system: PIM2; conditions: read-out: apparent Kd, n = 1
# [5] = system: SYK; conditions: read-out: apparent Kd, compound concentrations: 100 nM and 1000 nM (sheet 'Samples'), n = 1
# [6] = system: IRAK1; conditions: read-out: apparent Kd; compound concentrations:100 nM and 1000 nM (sheet 'Samples'); n = 1
# [7] = system: TBK1; conditions: read-out: apparent Kd; compound concentrations:100 nM and 1000 nM (sheet 'Samples'); n = 1
# [8] = system: MAPK11; conditions: read-out: apparent Kd, n = 1
# [9] = system: PIM1; conditions: read-out: apparent Kd; compound concentrations: 100 nM and 1000 nM (sheet 'Samples'), CATDS: 1.79844140695006E-2; n = 1
# [10] = system: PRKCI; conditions: read-out: apparent Kd, compound concentrations: 100 nM and 1000 nM (sheet 'Samples'), n = 1
# [11] = system: NTRK1; conditions: read-out: apparent Kd, compound concentrations: 100 nM and 1000 nM (sheet 'Samples'), n = 1
# [12] = system: STRADA; conditions: read-out: apparent Kd; compound concentrations: 100 nM and 1000 nM (sheet 'Samples'), CATDS: 9.4665319729240003E-3; n = 1
# [13] = system: PRKX;PRKY; conditions: read-out: apparent Kd; compound concentrations:100 nM and 1000 nM (sheet 'Samples'); n = 1
# [14] = system: CAMK4; conditions: read-out: apparent Kd; compound concentrations: 100 nM and 1000 nM (sheet 'Samples'), CATDS: 6.74489650552607E-3; n = 1
# [15] = system: MERTK; conditions: read-out: apparent Kd; compound concentrations: 100 nM and 1000 nM (sheet 'Samples'), CATDS: 1.1592861489919001E-2; n = 1
# [16] = compound concentrations:100 nM and 1000 nM (sheet 'Samples')
smiles,measurement,setting,value
O=C(O)C(F)(F)F.O=c1[nH]ccc2nc(N[C@@H]3CCNC3)nc(Nc3ccc4c(c3)S(=O)(=O)CC4)c12 [GSK2181306A],potency estimated from few doses,[1]; CATDS: 8.6672996654843307E-3,1380 nM
same,potency estimated from few doses,"[2]; compound concentrations: 100 nM and 1000 nM (sheet 'Samples'), CATDS: 1.2089918500056101E-2",509 nM
same,potency estimated from few doses,[3],1020 nM
same,potency estimated from few doses,"[4]; compound concentrations: 100 nM and 1000 nM (sheet 'Samples'), CATDS: 8.9086191917804505E-3",1250 nM
same,potency estimated from few doses,[5]; CATDS: 8.7741915408421998E-3,1320 nM
Cc1cccc(Nc2nc(N[C@H]3CCNC3)ncc2C(N)=O)c1.Cl [GSK2197149A],potency estimated from few doses,[2]; [16],1170 nM
CC(C)Oc1ccc2c(-c3ccnc(Nc4ccc(N5CCN(C)CC5)cc4)n3)cnn2n1 [GW696155X],potency estimated from few doses,[6],769 nM
same,potency estimated from few doses,[7],621 nM
CS(=O)(=O)CCn1c(=O)c(Oc2ccc(F)cc2F)cc2cnc(NC3CCOCC3)nc21 [RO5027956-000],potency estimated from few doses,[8]; [16],1730 nM
same,potency estimated from few doses,[4]; [16],1660 nM
Cc1ccccc1-n1ncc(C(=O)c2ccccc2)c1N [RO1151248-000],potency estimated from few doses,"[8]; compound concentrations: 100 nM and 1000 nM (sheet 'Samples'), CATDS: 3.0870042087065699E-2",552 nM
CCn1c(-c2cccnc2O)nc2cnccc21 [SB-736715],potency estimated from few doses,[1]; CATDS: 1.6371117072737501E-2,1080 nM
same,potency estimated from few doses,"[8]; compound concentrations: 100 nM and 1000 nM (sheet 'Samples'), CATDS: 1.30714391114645E-2",1760 nM
same,potency estimated from few doses,[9],909 nM
same,potency estimated from few doses,"[4]; compound concentrations: 100 nM and 1000 nM (sheet 'Samples'), CATDS: 1.60081703977401E-2",1130 nM
same,potency estimated from few doses,[10]; CATDS: 1.2421041550088101E-2,2000 nM
same,potency estimated from few doses,[5]; CATDS: 1.27185371688364E-2,1880 nM
COc1cc[nH]c1/C=C1\C(=O)Nc2ccc(F)c(C#CC3(O)CCNCC3)c21.Cl [RO0282986-001],potency estimated from few doses,[11]; CATDS: 9.7350807133640294E-3,1470 nM
same,potency estimated from few doses,[12],1660 nM
CCN(CC)Cc1ccc(Nc2nccc(-c3cnn4ncccc34)n2)cc1 [GW780056X],potency estimated from few doses,[11]; CATDS: 2.09044703121741E-2,1140 nM
Cl.Cl.NC(CNC(=O)c1cc(Br)c(-c2ccnc3[nH]ccc23)s1)c1ccccc1.NC(CNC(=O)c1cc(Br)c(-c2ccnc3[nH]ccc23)s1)c1ccccc1 (centres unmarked) [GSK1322949A],potency estimated from few doses,[11]; CATDS: 2.41440168152992E-2,2140 nM
same,potency estimated from few doses,[10]; CATDS: 2.43099453780894E-2,2100 nM
CC(C)Nc1cc(-c2ccc3c(N)n[nH]c3c2)nc(N)n1 [GSK2221681A],potency estimated from few doses,[13],1270 nM
CCn1c(-c2nonc2N)nc2c(C#CC(C)(C)O)nc(O[C@@H](CN)c3ccccc3)cc21.O=C(O)C(F)(F)F [GSK1007102B],potency estimated from few doses,[13],83.5 nM
NC(=O)c1cc(-c2ccccc2)cc2c(C3CCNCC3)c[nH]c12 [GSK301362A],potency estimated from few doses,[4]; [16],1500 nM
O=C(O)C(F)(F)F.O=C(O)C(F)(F)F.O=c1[nH]ccc2nc(N[C@@H]3CCCNC3)nc(Nc3ccc(S(=O)(=O)N4CCOCC4)cc3)c12.O=c1[nH]ccc2nc(N[C@@H]3CCCNC3)nc(Nc3ccc(S(=O)(=O)N4CCOCC4)cc3)c12 [GSK2177277A],potency estimated from few doses,[14],1190 nM
same,potency estimated from few doses,[1]; CATDS: 7.1909422101758503E-3,882 nM
same,potency estimated from few doses,"[2]; compound concentrations: 100 nM and 1000 nM (sheet 'Samples'), CATDS: 1.4569473169207601E-2",103 nM
same,potency estimated from few doses,[15],181 nM
